High-throughput results: PubChem, Johns Hopkins Ion Channel Center
An excerpt weighted towards active compounds, which were near 1.6% of everything screened.
KCNQ2 block: rat KCNQ2 potassium channel inhibitors, primary screen, cell-based, CHO-K1, FluxOR thallium flux, B-score. B-score at 10 µM. 20 min; active compounds read low. Potassium voltage-gated channel subfamily KQT member 2 (Rattus norvegicus), O88943. 1.1% of 310,000 active;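 active means fluorescence ratio B-score at most minus 3 library SDs, with starting brightness B-score within 2 library SDs, cut at about -5.5 in these data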
KCNQ2 pot: potentiators of rat KCNQ2 potassium channel; CHO-K1 KCNQ2, FluxOR thallium flux fluorescence; active compounds read high; 0.54% of 310,000 active; Potassium voltage-gated channel subfamily KQT member 2 (Rattus norvegicus), O88943; B-score at 10 µM;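 active means fluorescence ratio B-score at least 3 SD of library B-scores, with initial fluorescence B-score within 3 of them, cut at about 5.3 in these data; same plate scores as AID 2156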;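 further: B-score of peak minus minimum over baseline fluorescence ratio after K+ and Tl+ stimulus; positive B-score means potentiation of KCNQ2 with more thallium influx and brighter signal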
KCNQ2 block conf: rat KCNQ2 potassium channel inhibitors, confirmation, cell-based, thallium flux. shares compounds with KCNQ2 block. 57% of 1,000 active. activity change, negative = inhibition, % at 10 µM. AID 493025, 2011. KCNQ2-expressing cells, inhibition; active compounds read low;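 further: 0% = vehicle wells and values are ratio percent relative to vehicle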
KCNQ1 spec: human KCNQ1 channel inhibition, counter-screen for KCNQ2 inhibitor project, cell-based, FluxOR thallium flux | shares compounds with KCNQ2 block | KCNQ1-expressing cells, FluxOR thallium flux fluorescence; active compounds read low | activity change, negative = inhibition, % at 10 µM | 15% of 1,000 active | AID 493026, 2011;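 active means activity change at least 3 SD of negative controls below their mean in both duplicate wells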;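 further: CHO cells stably transfected with KCNQ1 and depolarized by potassium stimulus; peak minus minimum fluorescence over baseline after thallium addition; 0% = vehicle negative control and -100% = blank without thallium stimulus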
CHO parental ctr: thallium flux change in parental CHO cells, counter-screen for KCNQ2 inhibitor project. shares compounds with KCNQ2 block. active compounds read low. activity change, % at 10 µM. 14% of 1,000 active;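 further: 0% = vehicle negative controls with stimulus buffer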
KCNQ2 patch conf: rat KCNQ2 channel inhibitors, confirmation, cell-based, automated patch clamp, single concentration. KCNQ2-expressing cells, automated patch clamp current. shares compounds with KCNQ2 block. 49% of 550 active. AID 588531, 2011. calls only at 10 µM
Numbers without * were called inactive; i = inactive; . = no result shown; + = active, no number. Unless noted, how the calls were made is not given here.

SMILES	KCNQ2 block	KCNQ2 pot	KCNQ2 block conf	KCNQ1 spec	CHO parental ctr	others
COc1ccccc1C(=O)Nn1c(C2CCC2)nc2ccccc2c1=O	i	.	.	.	.
O=C(CSCc1ccccc1)N1CCN(c2ccccc2)CC1	i	.	.	.	.
C/C(=N\NC(=O)c1nnn(-c2nonc2N)c1CN1CCCCCC1)c1ccc(Br)cc1	i	.	.	.	.
CCN(c1ccccc1)S(=O)(=O)c1ccc(Cl)c(NC(=O)CN(C)C2CCN(C)CC2)c1	i	0.25	.	.	.
CCOc1ccc(C(=O)N/N=C/c2ccc(-c3ccc(S(=O)(=O)Nc4ncccn4)cc3)o2)cc1	i	1.6	.	.	.
C#CCNC(=O)C1=C[C@@H](c2ccc(Br)cc2)C[C@@H](OCc2ccc(CO)cc2)O1	i	.	.	.	.
CC(C)(C)C(=O)CSc1nnc(Nc2ccccc2)s1	i	.	.	.	.
C=CCOc1ccc(/C=N/NC(=O)C(=O)Nc2ccccn2)cc1OC	i	0.28	.	.	.
COCCn1c(SC(C(=O)Nc2cc(C)ccc2OC)c2ccccc2)nnc1-c1ccc(Cl)cc1 (centres undefined)	-9.5*	-9.5	i	i	i
CC(Sc1n[nH]c(N)n1)C(=O)NC1CCCCC1C (centres undefined)	i	0.65	.	.	.
COc1cccc(C(=O)NC(=S)Nc2ccccc2N2CCOCC2)c1	-8.7*	-8.7	-29%*	i	i	KCNQ2 patch conf=+
CCCc1cc(=O)oc2cc(C)cc(OCC(=O)Nc3ccc(CN4CCOCC4)cc3)c12	i	1.4	.	.	.
CS(=O)(=O)N1CCN(c2ccc(NC(=S)NC(=O)c3cccs3)cc2)CC1	i	.	.	.	.
CCN(CC)C(=O)C1CCN(C(=O)c2oc3ccc(C)cc3c2C)CC1	i	.	.	.	.
O=C(CSc1ccc(Cl)cc1)N1CCN(c2c(Cl)cccc2[N+](=O)[O-])CC1	-8.2*	-8.2	i	i	i
CCCCCCCCC(=O)O	i	0.64	.	.	.
COc1cc2cc(C(c3nnnn3Cc3ccc(F)cc3)N3CCCCCC3)c(=O)[nH]c2cc1OC (centres undefined)	-7.7*	-7.7	-28%*	i	i	KCNQ2 patch conf=+
Cc1ccc(C2C(C#N)=C(N)SC(N)=C2C#N)o1	i	0.54	.	.	.
Cc1nc2ccc(NC(=O)NCc3ccco3)cc2s1	i	0.31	.	.	.
CCOC(=O)c1c(-c2cccs2)csc1NC(=O)COC(=O)c1c(C)noc1C	-10*	-10	-24%*	i	i	KCNQ2 patch conf=i
CC(C)C(OC(=O)CN1C(=O)c2ccccc2C1=O)C(=O)NC1CCCC1 (centres undefined)	i	.	.	.	.
CC(=O)N1CCc2cc(S(=O)(=O)CCC(=O)NCCc3ccc(Cl)cc3)ccc21	i	0.34	.	.	.
COC(=O)/C(=C\C(=O)c1ccccc1)Nc1cccc(C(F)(F)F)c1	-7.8*	-7.8	i	i	i
CN(Cc1cccc(C(F)(F)F)c1)C(=O)C1CCC(=O)N(CC2CCCCC2)C1 (centres undefined)	i	.	.	.	.
O=C1CSC(c2cn(-c3ccccc3)nc2-c2cccs2)N1CC1CCCO1 (centres undefined)	i	.	.	.	.
Cc1cccc(N(C)S(=O)(=O)c2ccc(-c3cc(C)no3)s2)c1	-7*	-7	i	i	i
O=C(NCC(=O)N1CCCC(C(F)(F)F)C1)c1ccc2ccccc2c1 (centres undefined)	-6.9*	-6.9	i	i	i
Cc1c(CCOC(=O)CC23CC4CC(CC(C4)C2)C3)sc[n+]1CC(=O)c1ccccc1	-8.5*	-8.5	-20%*	i	i	KCNQ2 patch conf=+
O=C(c1cccc(COc2ccc(Cl)cc2Cl)c1)N1CCN(c2ccccn2)CC1	i	.	.	.	.
